Measurements from the supplement of paper PMC11732987, “Enantioselective OTUD7B fragment discovery through chemoproteomics screening and high-throughput optimisation” (Communications Chemistry, 2025).

Assays:
Test in all cases: log2 ratio of Biotin-Ahx-Ub-VS probe labelling (fragment/DMSO); higher = less target engagement (more negative = stronger competition), active = hit call of the paper (q ≤ 0.05, log2 ratio ≤ -1)
Details in all cases: compound concentration: 200 uM; treatment time: 3 h
USP19 = target: T1, USP19 (UniProt O94966)
T1 sequence (whole entry): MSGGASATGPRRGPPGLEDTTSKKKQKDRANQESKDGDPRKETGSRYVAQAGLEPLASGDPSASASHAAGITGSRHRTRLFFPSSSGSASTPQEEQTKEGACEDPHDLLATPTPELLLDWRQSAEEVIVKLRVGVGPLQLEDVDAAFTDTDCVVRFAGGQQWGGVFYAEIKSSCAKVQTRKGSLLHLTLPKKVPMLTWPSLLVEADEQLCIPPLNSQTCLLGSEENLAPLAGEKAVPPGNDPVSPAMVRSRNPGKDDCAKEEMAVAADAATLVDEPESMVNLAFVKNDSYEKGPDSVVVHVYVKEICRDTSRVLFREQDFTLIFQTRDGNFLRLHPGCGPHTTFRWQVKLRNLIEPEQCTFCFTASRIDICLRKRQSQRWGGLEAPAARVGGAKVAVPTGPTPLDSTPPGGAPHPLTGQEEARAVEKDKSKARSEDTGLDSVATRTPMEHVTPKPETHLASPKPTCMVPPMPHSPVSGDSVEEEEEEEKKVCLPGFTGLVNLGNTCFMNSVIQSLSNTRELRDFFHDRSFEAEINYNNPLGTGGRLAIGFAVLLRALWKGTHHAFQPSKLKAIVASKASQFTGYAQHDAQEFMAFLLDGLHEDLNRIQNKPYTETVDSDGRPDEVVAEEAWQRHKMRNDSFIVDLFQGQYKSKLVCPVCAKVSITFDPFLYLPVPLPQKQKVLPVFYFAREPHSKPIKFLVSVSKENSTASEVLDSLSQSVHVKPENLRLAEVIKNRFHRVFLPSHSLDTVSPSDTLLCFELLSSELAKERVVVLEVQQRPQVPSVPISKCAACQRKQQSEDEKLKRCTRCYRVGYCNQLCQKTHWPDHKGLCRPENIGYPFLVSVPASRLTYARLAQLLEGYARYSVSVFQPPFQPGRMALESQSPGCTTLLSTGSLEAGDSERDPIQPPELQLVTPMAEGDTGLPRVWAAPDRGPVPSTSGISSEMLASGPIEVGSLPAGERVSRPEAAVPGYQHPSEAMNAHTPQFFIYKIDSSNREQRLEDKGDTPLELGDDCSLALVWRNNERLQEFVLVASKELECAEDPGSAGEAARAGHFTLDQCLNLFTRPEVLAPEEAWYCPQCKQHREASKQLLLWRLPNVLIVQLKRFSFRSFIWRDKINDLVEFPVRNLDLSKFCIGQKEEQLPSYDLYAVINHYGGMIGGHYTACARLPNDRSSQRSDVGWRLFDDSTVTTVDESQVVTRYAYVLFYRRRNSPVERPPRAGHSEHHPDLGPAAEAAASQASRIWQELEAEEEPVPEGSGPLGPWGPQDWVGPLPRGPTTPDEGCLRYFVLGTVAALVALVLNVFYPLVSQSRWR
Summary of the method: (§1)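 Fragment (200 µM) or vehicle was incubated for 3 h with triplicate HEK293T lysate samples of 495 µg, which were then treated with Biotin-Ahx-Ub-VS at 0.5 µM final for 1 h. Labelled DUBs were enriched on NeutrAvidin, digested with LysC and trypsin, and analysed by diaPASEF LC-MS/MS. Values are average log2 fragment/vehicle ratios from an unpaired t-test on global-median-normalised Spectronaut label-free quantities, using proteins with ≥2 unique peptides.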

USP22 = target: T2, USP22 (UniProt Q9UPT9)
T2 sequence (whole entry): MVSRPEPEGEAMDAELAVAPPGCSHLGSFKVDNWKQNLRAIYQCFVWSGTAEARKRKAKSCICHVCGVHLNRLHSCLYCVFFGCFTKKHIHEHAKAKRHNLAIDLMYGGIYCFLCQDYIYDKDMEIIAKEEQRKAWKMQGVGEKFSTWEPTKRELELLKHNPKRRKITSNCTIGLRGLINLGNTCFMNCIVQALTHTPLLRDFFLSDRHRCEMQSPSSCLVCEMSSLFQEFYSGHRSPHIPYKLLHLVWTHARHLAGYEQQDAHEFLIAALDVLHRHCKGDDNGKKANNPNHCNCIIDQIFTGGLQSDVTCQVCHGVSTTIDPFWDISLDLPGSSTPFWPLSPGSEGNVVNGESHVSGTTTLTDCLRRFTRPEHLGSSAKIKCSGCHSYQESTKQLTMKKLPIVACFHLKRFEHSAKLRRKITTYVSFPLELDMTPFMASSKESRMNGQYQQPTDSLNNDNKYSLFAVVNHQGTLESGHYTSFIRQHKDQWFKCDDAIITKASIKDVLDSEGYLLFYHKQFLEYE
Summary of the method: as §1

USP24 = USP24 (UniProt Q9UPU5)
Sequence of USP24 (Q9UPU5 whole entry): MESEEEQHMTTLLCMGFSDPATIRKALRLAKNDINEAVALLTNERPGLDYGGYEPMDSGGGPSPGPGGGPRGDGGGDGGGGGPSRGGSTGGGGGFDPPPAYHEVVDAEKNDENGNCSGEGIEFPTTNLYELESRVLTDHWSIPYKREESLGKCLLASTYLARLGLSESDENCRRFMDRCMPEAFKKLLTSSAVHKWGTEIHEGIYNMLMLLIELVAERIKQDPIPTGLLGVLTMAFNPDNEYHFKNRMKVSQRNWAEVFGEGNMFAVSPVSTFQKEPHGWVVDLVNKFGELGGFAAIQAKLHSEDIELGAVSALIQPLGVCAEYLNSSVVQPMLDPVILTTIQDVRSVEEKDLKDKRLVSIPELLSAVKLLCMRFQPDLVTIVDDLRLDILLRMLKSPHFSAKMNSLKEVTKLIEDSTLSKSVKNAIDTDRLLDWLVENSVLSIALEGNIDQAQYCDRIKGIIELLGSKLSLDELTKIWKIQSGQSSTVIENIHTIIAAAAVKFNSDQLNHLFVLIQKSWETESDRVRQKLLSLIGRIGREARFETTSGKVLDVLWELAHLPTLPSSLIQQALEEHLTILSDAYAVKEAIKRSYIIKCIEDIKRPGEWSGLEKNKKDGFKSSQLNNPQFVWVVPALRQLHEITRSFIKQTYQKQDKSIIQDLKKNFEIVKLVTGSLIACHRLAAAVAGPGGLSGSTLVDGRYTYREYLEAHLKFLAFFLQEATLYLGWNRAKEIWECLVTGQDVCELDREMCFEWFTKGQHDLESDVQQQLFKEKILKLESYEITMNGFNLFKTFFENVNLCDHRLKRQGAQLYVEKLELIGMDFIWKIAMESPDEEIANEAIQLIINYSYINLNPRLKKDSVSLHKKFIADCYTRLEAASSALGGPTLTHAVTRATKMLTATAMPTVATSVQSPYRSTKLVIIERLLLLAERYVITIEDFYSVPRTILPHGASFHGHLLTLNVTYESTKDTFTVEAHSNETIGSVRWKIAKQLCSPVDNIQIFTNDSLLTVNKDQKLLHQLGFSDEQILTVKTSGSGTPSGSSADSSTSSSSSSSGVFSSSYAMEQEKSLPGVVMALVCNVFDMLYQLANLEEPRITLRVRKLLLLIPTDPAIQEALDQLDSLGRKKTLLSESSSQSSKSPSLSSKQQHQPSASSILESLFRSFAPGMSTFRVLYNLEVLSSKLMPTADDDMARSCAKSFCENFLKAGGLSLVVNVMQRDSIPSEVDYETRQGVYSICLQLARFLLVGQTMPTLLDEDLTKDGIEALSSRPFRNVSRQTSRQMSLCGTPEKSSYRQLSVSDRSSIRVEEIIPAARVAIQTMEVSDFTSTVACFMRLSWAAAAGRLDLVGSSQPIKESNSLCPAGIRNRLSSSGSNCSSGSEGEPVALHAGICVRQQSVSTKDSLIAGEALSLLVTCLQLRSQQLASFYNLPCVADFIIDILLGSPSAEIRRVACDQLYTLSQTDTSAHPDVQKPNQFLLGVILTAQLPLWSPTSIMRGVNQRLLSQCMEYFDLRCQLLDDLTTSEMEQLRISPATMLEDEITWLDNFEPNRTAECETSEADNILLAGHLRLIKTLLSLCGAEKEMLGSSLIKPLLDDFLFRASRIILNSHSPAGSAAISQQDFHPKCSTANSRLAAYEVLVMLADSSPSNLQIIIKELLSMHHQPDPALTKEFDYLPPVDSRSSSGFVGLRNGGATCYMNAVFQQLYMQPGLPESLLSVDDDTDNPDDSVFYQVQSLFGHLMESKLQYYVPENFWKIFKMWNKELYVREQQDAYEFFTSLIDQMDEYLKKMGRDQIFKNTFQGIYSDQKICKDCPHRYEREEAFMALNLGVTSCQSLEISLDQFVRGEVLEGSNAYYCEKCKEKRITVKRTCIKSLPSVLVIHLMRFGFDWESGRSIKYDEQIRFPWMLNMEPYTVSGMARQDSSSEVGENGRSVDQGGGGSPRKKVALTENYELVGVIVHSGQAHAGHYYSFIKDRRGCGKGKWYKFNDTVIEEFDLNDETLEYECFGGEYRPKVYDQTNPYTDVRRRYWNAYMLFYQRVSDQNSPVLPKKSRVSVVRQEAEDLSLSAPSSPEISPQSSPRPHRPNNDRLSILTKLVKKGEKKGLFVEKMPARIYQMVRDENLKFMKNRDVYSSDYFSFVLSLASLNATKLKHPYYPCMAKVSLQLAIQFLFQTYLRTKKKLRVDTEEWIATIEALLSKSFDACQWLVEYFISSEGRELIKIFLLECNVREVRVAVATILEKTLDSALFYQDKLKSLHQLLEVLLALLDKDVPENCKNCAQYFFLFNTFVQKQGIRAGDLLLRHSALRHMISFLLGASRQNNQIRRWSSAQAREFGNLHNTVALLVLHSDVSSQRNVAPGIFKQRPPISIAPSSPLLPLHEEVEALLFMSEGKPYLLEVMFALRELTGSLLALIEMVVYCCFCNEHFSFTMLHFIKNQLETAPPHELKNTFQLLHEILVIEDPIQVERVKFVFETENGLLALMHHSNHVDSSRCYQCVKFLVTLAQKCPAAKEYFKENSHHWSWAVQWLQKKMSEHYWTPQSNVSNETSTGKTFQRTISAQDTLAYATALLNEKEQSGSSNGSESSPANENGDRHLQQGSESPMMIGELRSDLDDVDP
Summary of the method: as §1

USP25 = target: T3, USP25 (UniProt Q9UHP3)
T3 sequence (whole entry): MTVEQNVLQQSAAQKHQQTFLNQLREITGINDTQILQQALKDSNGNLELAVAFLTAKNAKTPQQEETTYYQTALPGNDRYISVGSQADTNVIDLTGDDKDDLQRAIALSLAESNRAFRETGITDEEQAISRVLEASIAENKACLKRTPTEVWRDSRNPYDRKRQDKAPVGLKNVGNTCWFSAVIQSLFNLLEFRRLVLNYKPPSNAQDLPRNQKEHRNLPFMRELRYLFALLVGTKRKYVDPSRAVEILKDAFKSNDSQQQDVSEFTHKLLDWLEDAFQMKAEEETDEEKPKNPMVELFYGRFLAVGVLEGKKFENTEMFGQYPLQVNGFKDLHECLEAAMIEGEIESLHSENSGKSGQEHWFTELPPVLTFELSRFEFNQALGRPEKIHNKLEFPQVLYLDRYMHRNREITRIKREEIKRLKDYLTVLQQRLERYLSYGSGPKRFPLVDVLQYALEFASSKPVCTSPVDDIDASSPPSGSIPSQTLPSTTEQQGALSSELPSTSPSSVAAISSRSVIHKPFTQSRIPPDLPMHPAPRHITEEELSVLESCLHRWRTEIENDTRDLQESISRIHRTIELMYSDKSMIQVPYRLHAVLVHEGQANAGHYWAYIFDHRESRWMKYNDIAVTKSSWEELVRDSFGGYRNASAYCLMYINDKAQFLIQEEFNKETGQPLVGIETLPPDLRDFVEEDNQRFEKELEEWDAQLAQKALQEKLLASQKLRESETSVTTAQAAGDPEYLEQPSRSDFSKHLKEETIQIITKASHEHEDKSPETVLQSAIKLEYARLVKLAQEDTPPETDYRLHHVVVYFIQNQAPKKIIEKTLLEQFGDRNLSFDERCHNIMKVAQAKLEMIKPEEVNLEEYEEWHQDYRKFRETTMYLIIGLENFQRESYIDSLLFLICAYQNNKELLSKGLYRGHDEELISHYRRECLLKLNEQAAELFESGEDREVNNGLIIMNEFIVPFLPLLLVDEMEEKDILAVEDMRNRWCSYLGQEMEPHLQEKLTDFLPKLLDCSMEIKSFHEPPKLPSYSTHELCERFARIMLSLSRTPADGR
Summary of the method: as §1

USP28 = target: T4, USP28 (UniProt Q96RU2)
T4 sequence (whole entry): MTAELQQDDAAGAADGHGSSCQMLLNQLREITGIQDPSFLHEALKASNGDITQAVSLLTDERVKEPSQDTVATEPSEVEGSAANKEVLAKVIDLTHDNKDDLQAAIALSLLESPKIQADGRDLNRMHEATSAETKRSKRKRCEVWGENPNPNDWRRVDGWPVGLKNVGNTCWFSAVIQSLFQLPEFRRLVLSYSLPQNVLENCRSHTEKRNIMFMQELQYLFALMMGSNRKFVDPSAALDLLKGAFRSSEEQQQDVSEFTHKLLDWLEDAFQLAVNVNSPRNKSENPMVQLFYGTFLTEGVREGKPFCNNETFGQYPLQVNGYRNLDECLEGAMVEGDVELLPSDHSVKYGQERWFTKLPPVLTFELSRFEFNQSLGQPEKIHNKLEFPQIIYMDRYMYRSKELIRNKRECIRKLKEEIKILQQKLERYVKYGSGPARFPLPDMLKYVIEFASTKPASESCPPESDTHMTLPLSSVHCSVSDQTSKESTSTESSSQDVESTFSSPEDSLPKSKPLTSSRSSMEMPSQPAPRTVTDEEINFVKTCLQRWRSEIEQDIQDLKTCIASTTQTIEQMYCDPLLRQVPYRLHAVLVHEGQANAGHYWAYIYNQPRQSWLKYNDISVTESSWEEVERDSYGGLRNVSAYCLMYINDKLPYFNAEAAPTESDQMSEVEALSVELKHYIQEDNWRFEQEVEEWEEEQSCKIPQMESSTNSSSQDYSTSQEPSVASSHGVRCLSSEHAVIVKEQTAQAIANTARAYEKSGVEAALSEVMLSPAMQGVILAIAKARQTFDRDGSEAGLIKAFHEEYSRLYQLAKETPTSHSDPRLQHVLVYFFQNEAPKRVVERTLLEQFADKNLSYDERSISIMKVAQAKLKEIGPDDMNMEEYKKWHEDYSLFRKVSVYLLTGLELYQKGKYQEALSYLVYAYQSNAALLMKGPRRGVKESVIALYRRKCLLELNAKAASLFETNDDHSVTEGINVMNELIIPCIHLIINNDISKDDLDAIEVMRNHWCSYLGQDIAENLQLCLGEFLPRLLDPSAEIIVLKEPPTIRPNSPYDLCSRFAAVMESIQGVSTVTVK
Summary of the method: as §1

Measured: log2 ratio of Biotin-Ahx-Ub-VS probe labelling

O=C(CCl)N1CCCCC12CCOCC2
inactive: USP19 -0.481 | USP22 -0.332 | USP24 -0.606 | USP25 -0.341 | USP28 -0.65
